Experimental data: PubChem BioAssay AID1851 (National Center for Advancing Translational Sciences (NCATS), 2009)
The campaign covered roughly 16,000 compounds. About 5,800 (36%) were called active. Not shown: some 23% with an inconclusive outcome. The list shows a part of the results. Unmarked numbers belong to inactive results. The call rests on the fitted dose curve; in most records, active means well fitted curve in the direction sought with a large enough effect; inconclusive means small, poorly fitted or top-dose-only effect, or effect the other way; inactive means no such curve, though single readings can be large or run the other way.
On the % scale 0 is the no-effect control and ±100 the full control effect.

What follows are compounds tested against Cytochrome P450 2C19 (Homo sapiens) (UniProt P33261) (assay: Cytochrome panel assay with activity outcomes). Conditions: recombinant CYP, pro-luciferin dealkylation, luminescence, p450-cyp2c19; series mostly up to 57.1 µM.
Cytochrome P450 2C19 (Homo sapiens), sequence (P33261 whole entry, looked up): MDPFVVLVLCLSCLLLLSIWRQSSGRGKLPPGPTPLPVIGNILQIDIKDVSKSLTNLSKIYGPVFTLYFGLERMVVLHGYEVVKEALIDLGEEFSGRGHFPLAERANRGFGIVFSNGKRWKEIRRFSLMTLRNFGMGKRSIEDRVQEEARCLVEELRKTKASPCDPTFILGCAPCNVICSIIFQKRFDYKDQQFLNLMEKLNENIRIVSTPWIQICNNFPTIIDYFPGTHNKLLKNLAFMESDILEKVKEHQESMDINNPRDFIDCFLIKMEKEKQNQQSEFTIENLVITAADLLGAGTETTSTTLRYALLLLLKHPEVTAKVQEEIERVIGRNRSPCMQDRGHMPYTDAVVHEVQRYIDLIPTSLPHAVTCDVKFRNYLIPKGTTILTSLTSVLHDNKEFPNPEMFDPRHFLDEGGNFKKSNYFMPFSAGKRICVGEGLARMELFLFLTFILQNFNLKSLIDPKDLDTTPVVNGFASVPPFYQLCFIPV
Work on `O=c1[nH]cnc2[nH]cc(CN3CCCCC3)c12` yielded an activity, negative = inhibition of 39.9% [at 11.4 µM].
With `CCCCCCCCCCCCCC(=O)O[C@H]1[C@@H](C)[C@@]2(O)[C@@H](C=C(CO)C[C@]3(O)C(=O)C(C)=C[C@@H]23)C2C(C)(C)[C@]21OC(C)=O` (stereo not given in full) the AC50 was “inactive”.
With `CC(C)CN1CCC2(CC1)CCN(S(C)(=O)=O)CC2` the AC50 was “inactive”.
With `N[C@@]1(C(=O)O)CC[C@H](C(=O)O)C1` the AC50 was “inactive”.
`C[C@@H](N)Cn1ccc2cc(F)c(Cl)cc21` was tested, and the AC50 was “inactive”.
In the case of `CC(C)CN1CCC2(CC1)CCN(C(=O)Oc1ccccc1)CC2`, the AC50 is reported as “inactive”.
`N[C@@H](Cn1cc(I)c(=O)[nH]c1=O)C(=O)O` was tested, and the AC50 was “inactive”.
For `CCNC(=O)[C@@H]1O[C@@H](n2cnc3c(N)ncnc32)[C@H](O)[C@H]1O`, the AC50 was “inactive”.
For `N[C@H](CCC(=O)N[C@H](CSN=O)C(=O)NCC(=O)O)C(=O)O`, the AC50 was 1580 nM (active).
For `CCN(CC)c1ccc(/C=C2/C(=O)NC(=O)N(CC3CCCO3)C2=O)cc1` (stereo not given), the AC50 was 7080 nM (active).
`C[C@@]12CC[C@H]3[C@@H](CCC4=CC(=O)CC[C@]43C)[C@H]1CC[C@H]2C(=O)CO` was tested, and the AC50 was “inactive”.
In the case of `O=C1C=CC(=O)c2c1ccc1c2ccc2ccccc21`, the AC50 is reported as 1580 nM (active).
For `Oc1ccc(CCNCc2cc3c(cc2Br)OCO3)cc1`, the AC50 was 5010 nM (active).
In the case of `c1ccc(CN2CCN(Cc3ccc4c(c3)OCCO4)CC2)cc1`, the AC50 is reported as “inactive”.
In the case of `O=c1cccc2n1CC1CNC[C@H]2C1`, the AC50 is reported as “inactive”.
`CCCC[N+]1(C)[C@@H]2CC(OC(=O)[C@@H](CO)c3ccccc3)C[C@H]1[C@H]1O[C@H]12` (stereo not given in full) was tested, and the AC50 was “inactive”.
With `N#C/C(=C\c1ccc(O)c(O)c1)C(=O)NCCCNC(=O)/C(C#N)=C/c1ccc(O)c(O)c1` the AC50 was “inactive”.
Work on `O=C(CCN1CC2CCC(CC2)C1)c1cccs1` yielded an activity, negative = inhibition of -19% [at 11.4 µM].
`NCC[C@H](O)C(=O)N[C@H]1C[C@@H](N)[C@@H](O[C@H]2O[C@@H](CN)[C@@H](O)[C@@H](O)[C@@H]2N)[C@@H](O[C@H]2O[C@@H](CO)[C@@H](O)[C@@H]2O)[C@@H]1O` gave an activity, negative = inhibition of 23.6% [at 25.6 µM].
For `CN1CCN(c2cc(N3CCCC3)c([N+](=O)[O-])cc2F)CC1`, the AC50 was 7940 nM (active).
In the case of `O=C(O)/C=C\c1ccc[c]([Sb](=[O])([OH])[OH])c1`, the activity, negative = inhibition is reported as -11.2% [at 11.4 µM].
`COc1cc(CCN)ccc1O` was tested, and the AC50 was “inactive”.
For `COc1ccc2[nH]c3c(c2c1)CCN=C3C`, the AC50 was “inactive”.
`C=CCN1C(=O)NC(=O)/C(=C/c2cccn2C)C1=O` was tested, and the AC50 was “inactive”.
For `CC(O)(CS(=O)(=O)c1cccc(C(F)(F)F)c1)C(=O)Nc1cccc(C(F)(F)F)c1` (stereo not given), the AC50 was 2510 nM (active).
`CSC([N-]/N=C/c1cccc(C)n1)=[S]=[Cu].CS[C@H]([S-])[N-]/N=C/c1cccc(C)n1` was tested, and the AC50 was 200 nM (active).
In the case of `CN(C)C(=O)Oc1ccc[n+](C)c1`, the AC50 is reported as “inactive”.
Work on `CCN1C[C@@]2(COC)[C@H]3[C@@H](OC)[C@H]4C1[C@@]3([C@H](OC)C[C@@H]2O)[C@H]1C[C@@]2(O)[C@@H](OC(=O)c3ccccc3)[C@@H]1[C@@]4(OC(C)=O)[C@H](O)[C@@H]2OC` yielded an activity, negative = inhibition of 37.6% [at 25.6 µM].
For `CC[C@]1(OC(=O)CN)C(=O)OCc2c1cc1n(c2=O)Cc2cc3ccccc3nc2-1`, the activity, negative = inhibition was 17% [at 11.4 µM].
For `C[C@@]12CC[C@@H]3[C@@H](CC[C@H]4C[C@@H](O)CC[C@]43C)[C@H]1CC[C@@H]2c1cc(C(F)(F)F)n[nH]1`, the AC50 was 2510 nM (active).
For `COC(=O)Nc1nc2ccc(C(=O)c3cccs3)cc2[nH]1`, the AC50 was “inactive”.
With `O=C(Cn1ncc2ccsc2c1=O)N1CCC2(CC1)OCCO2` the AC50 was 22400 nM (active).
With `Cc1ccc(C2(c3ccc(C)c(O)c3C)CCN(C)CC2)c(C)c1O` the activity, negative = inhibition was 2.67% [at 11.4 µM].
`CC(C)(C)CC(=O)NC(=S)Nc1ccccc1C(F)(F)F` was tested, and the AC50 was 3160 nM (active).
In the case of `COc1ccc(C[C@H]2c3cc(OC)c(OC)cc3CCN2C)cc1OC`, the AC50 is reported as “inactive”.
With `C[C@@H]1O[C@@H](O[C@H]2C[C@@H](O)[C@]3(CO)[C@@H]4[C@@H](O)C[C@]5(C)[C@H](C6=CC(=O)OC6)CC[C@@]5(O)[C@H]4CC[C@@]3(O)C2)[C@H](O)[C@H](O)[C@@H]1O` the AC50 was “inactive”.
`CC(O)(CS(=O)(=O)c1ccccc1)C(=O)Nc1cccc(C(F)(F)F)c1` (stereo not given) was tested, and the AC50 was 2240 nM (active).
With `NC(=O)c1cc(N2CC2)c([N+](=O)[O-])cc1[N+](=O)[O-]` the AC50 was “inactive”.
For `N#Cc1ccc(CN2CCC3(CC2)CCN(C(=O)Oc2ccccc2)CC3)cc1`, the AC50 was “inactive”.
`CC(C)N[C@@H](C)Cc1ccc(I)cc1` was tested, and the AC50 was “inactive”.
With `CC(C)(C)NC[C@@H](O)COc1cccc2[nH]c(C#N)cc12` the AC50 was 15800 nM (active).
In the case of `C[C@@]12CC[C@H]3[C@@H](CC[C@@H]4C[C@H]5S[C@H]5C[C@]43C)[C@H]1CC[C@H]2O`, the AC50 is reported as 63.1 nM (active).
In the case of `CC(=O)OCC1=C(C(=O)O)N2C(=O)[C@@H](N)[C@@H]2SC1`, the AC50 is reported as “inactive”.
For `O=C(Nc1ccccc1)N1CC[C@@]2(CCCN(C(=O)Oc3ccccc3)C2)C1`, the AC50 was “inactive”.
In the case of `NCCP(=O)(O)O`, the activity, negative = inhibition is reported as 26% [at 11.4 µM].
`C=C[C@H]1CN2CC[C@@H]1C[C@H]2[C@@H](O)c1ccnc2ccccc12` showed an activity, negative = inhibition of -24.2% [at 25.6 µM].
`NO` was tested, and the AC50 was “inactive”.
`CC(C)C[C@H]1C(=O)N2CCC[C@@H]2[C@]2(O)O[C@](NC(=O)[C@H]3C=C4c5cccc6[nH]c(Br)c(c56)C[C@H]4N(C)C3)(C(C)C)C(=O)N12` was tested, and the AC50 was “inactive”.
In the case of `O=C1OC(=O)[C@@H]2[C@@H]1[C@@H]1CC[C@H]2O1`, the AC50 is reported as “inactive”.
For `CCNC(C)(C)[C@@H](SS)c1ccc(Br)cc1`, the activity, negative = inhibition was -70.9% [at 11.4 µM].
`CCCN(CCC)[C@@H]1CCc2cccc(O)c2C1` was tested, and the AC50 was “inactive”.
For `CN1CCCC2(CCN(C(=O)c3ccncc3)CC2)C1`, the AC50 was “inactive”.
With `O=C(Nc1ccc(F)cc1F)c1cccnc1Oc1cccc(C(F)(F)F)c1` the AC50 was 1260 nM (active).
In the case of `CCCN(C/C=C\I)[C@@H]1CCc2ccc(O)cc2C1`, the AC50 is reported as 1000 nM (active).
In the case of `C[C@@]12CC(=O)[C@H]3[C@@H](CCC4=CC(=O)CC[C@]43C)[C@H]1CCC2=O`, the AC50 is reported as “inactive”.
`C[C@]12CC[C@H](O)C[C@@H]1CC[C@H]1[C@H]2CC[C@]2(C)[C@H](C(=O)CO)CC[C@@H]12` was tested, and the AC50 was “inactive”.
With `O=C(Oc1ccccc1)N1CCC2(CCCN(Cc3ccccc3)C2)CC1` the AC50 was “inactive”.
In the case of `Cc1sc2c(c1C)C(c1ccc(C(C)(C)C)cc1)=NCC(=O)N2CC(=O)Nc1nccs1`, the AC50 is reported as 6310 nM (active).
Compound `CN(C)[C@@H]1C(=O)C(C(N)=O)=C(O)[C@]2(O)C(=O)C3=C(O)c4c(O)cccc4[C@](C)(O)[C@H]3C[C@@H]12` has an activity, negative = inhibition of -41.8% [at 11.4 µM].
In the case of `C=C[C@]12CN(C)[C@H]3C1[C@@]1(C(=O)Nc4ccccc41)[C@H]1C[C@H]2[C@H]3CO1`, the AC50 is reported as “inactive”.
